Source: article PMC5540273 (PLoS ONE, 2017)

How the values were obtained:
Details in all cases: concentration: 1 μM, replicates: in singlicate; n = 1
ASK2 = tested on: T1, ASK2
T1 construct: gene MAP3K6

AURKA = tested on: AURKA
AURKB = tested on: AURKB
AURKC = tested on: AURKC
AXL = tested on: AXL
BIKE = tested on: T2, BIKE
T2 construct: gene BMP2K

BLK = tested on: BLK
BMPR1A = tested on: BMPR1A
BMPR1B = tested on: BMPR1B
BMPR2 = tested on: BMPR2
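Note: KINOMEscan kinase panel screen.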

Row | Structure (SMILES) | %Inh (ASK2) [%] | %Inh (AURKA) [%] | %Inh (AURKB) [%] | %Inh (AURKC) [%] | %Inh (AXL) [%] | %Inh (BIKE) [%] | %Inh (BLK) [%] | %Inh (BMPR1A) [%] | %Inh (BMPR1B) [%] | %Inh (BMPR2) [%]
1 | CCc1ccc(-c2ccc3c(c2)-c2c(cnn2C)S(=O)(=O)N3C)cc1 | 0 | 14 | 0 | 35 | 8 | 0 | 0 | 0 | 0 | 0
2 | O=C(Nc1n[nH]c2nc(-c3ccc(O)cc3)ccc12)C1CC1 [SB-710363] | 12 | 11 | 47 | 0 | 37 | 32 | 12 | 8 | 34 | 16
3 | COc1cccc(-c2ccc3c(NC(=O)C4CC4)n[nH]c3n2)c1 [SB-710903] | 0 | 0 | 35 | 0 | 0 | 0 | 0 | 0 | 35 | 44
4 | CCn1c(-c2nonc2N)nc2c(C#CC(C)(C)O)ncc(OCCCCN)c21.O=C(O)C(F)(F)F.O=C(O)C(F)(F)F [GSK507274] | 16 | 0 | 38 | 9 | 0 | 26 | 8 | 14 | 0 | 12
5 | CN(C)Cc1ccc(-c2ccc3c(Nc4ccc(Oc5ccccn5)cc4)ccnc3c2)o1 [GW567148] | 0 | 0 | 81 | 51 | 2 | 17 | 91.5 | 0 | 0 | 28
6 | Cc1ccc(C(=O)Nc2ccc(Nc3ccnc4cc(-c5nccs5)ccc34)cc2O)cc1.Cl [GW494702] | 0 | 100 | 91.3 | 61 | 9 | 9 | 97 | 0 | 0 | 12
7 | Cl.c1ccc(-c2ccc3c(Nc4ccc5[nH]ncc5c4)ccnc3c2)nc1 [GW440137] | 19 | 1 | 3 | 22 | 4 | 18 | 40 | 0 | 31 | 0
8 | COc1cc(Nc2ncc3c(C)nc(-c4cc5ccccc5[nH]4)n3n2)cc(OC)c1OC [GW869516] | 0 | 0 | 1 | 26 | 26 | 9 | 60 | 22 | 0 | 0
9 | Cc1ccc(F)c(C(=O)Nc2cccc(-c3nn4ccccc4c3-c3ccnc(Nc4cccc(F)c4)n3)c2)c1F [GSK361061] | 27 | 29 | 4 | 59 | 56 | 35 | 91.3 | 10 | 0 | 8
10 | Cc1cccc(NC(=O)Nc2ccc(Oc3ncnc4ccn(C)c34)cc2)c1 | 0 | 0 | 94.9 | 85 | 44 | 10 | 0 | 0 | 0 | 0
11 | Cn1cc(-c2[nH]c3cc(NC(=O)[C@H](N)C4CCCCC4)cc4c3c2C=NNC4=O)cn1 | 0 | 100 | 99.7 | 99.3 | 99.9 | 100 | 99.5 | 19 | 87 | 22
12 | Fc1ccc(-c2ncn(C3CCNCC3)c2-c2ccnc(Oc3ccc(-c4ccccc4)cc3)n2)cc1 [SB-245391] | 12 | 53 | 39 | 0 | 18 | 0 | 20 | 18 | 2 | 46
13 | Cc1ccc(S(=O)(=O)Nc2ccc(Nc3nccc(Nc4cccc5[nH]ncc45)n3)cc2)cc1 [GSK581271] | 0 | 99.8 | 37 | 52 | 0 | 65 | 0 | 0 | 0 | 4
14 | CSc1cccc2c(-c3ccncn3)c(-c3ccc(F)cc3)nn12 [GW514786] | 29 | 8 | 15 | 7 | 11 | 8 | 19 | 10 | 0 | 11
15 | COCCOCCOc1cc2ncc3c4ccc(C#N)cc4[nH]c3c2cc1OC | 0 | 51 | 83 | 62 | 44 | 100 | 21 | 0 | 0 | 0
16 | C[C@@H]1CC[C@@H](C(=O)Nc2ccccc2)CN1c1cc(-c2ccc3c(N)n[nH]c3c2)nc(N)n1 [GSK2286062] | 2 | 4 | 16 | 26 | 0 | 9 | 0 | 0 | 0 | 0
17 | CC(C)c1nc(-c2cccc(NS(=O)(=O)c3c(F)cccc3F)c2F)c(-c2ccnc(Nc3ccc(N4CCOCC4)nc3)n2)s1 [GSK2008607] | 3 | 93.6 | 91.8 | 53 | 97.5 | 24 | 99.7 | 53 | 98.5 | 0
18 | CC(C)(C)c1ccc2nccc(Nc3cccc(O)c3)c2c1 [GW856795] | 0 | 0 | 33 | 0 | 70 | 0 | 59 | 0 | 44 | 38
19 | CCn1c(-c2nonc2N)nc2c(C#CC(C)(C)O)nc(OC[C@H](N)c3ccccc3)cc21 [GSK943949] | 0 | 37 | 0 | 4 | 13 | 19 | 0 | 0 | 9 | 1
20 | COc1cc(Nc2nccc(N3CCC(NC(=O)Nc4cccc(C(C)=O)c4)C3)n2)cc(OC)c1OC (centres unmarked) [GSK1379753] | 0 | 83 | 57 | 77 | 0 | 74 | 9 | 0 | 0 | 9
21 | C[C@@H](Oc1cc(-n2cnc3cc(-c4ccnc(NCCS(C)(=O)=O)c4)ccc32)sc1C(N)=O)c1ccccc1Cl [GSK907232] | 7 | 0 | 27 | 65 | 91 | 97.7 | 30 | 21 | 0 | 0
22 | Nc1ncc(-c2cccnc2)c2scc(-c3ccc4c(c3)CCN4C(=O)Cc3ccccc3)c12 [GSK683281] | 10 | 25 | 70 | 70 | 89 | 16 | 82 | 6 | 0 | 3
23 | COC(=O)Nc1nc2ccc(Oc3ccc(NC(=O)Nc4cc(C(F)(F)F)ccc4F)cc3)cc2n1C.Cl [GW692089] | 0 | 0 | 94.1 | 14 | 95 | 0 | 27 | 0 | 0 | 11
24 | O=C(Nc1n[nH]c2cc(-c3ccoc3)ccc12)C1CC1 [SB-738481] | 5 | 23 | 20 | 19 | 37 | 35 | 0 | 11 | 21 | 60
25 | Clc1ccc(-c2nn3ncccc3c2-c2ccnc(Nc3ccc4c(c3)OCCO4)n2)cc1 [GW829116] | 0 | 18 | 0 | 0 | 0 | 0 | 48 | 0 | 0 | 0
26 | Cl.NC(=O)c1cccc(Nc2nccc(Nc3ccc(Oc4c(Cl)cccc4Cl)c(Cl)c3)n2)c1 [GW659009] | 0 | 0 | 17 | 43 | 5 | 56 | 45 | 100 | 0 | 0
27 | COc1cc(Nc2nccc(-c3c(-c4cccc(NC(=O)c5c(F)cccc5F)c4)nn4ncccc34)n2)cc(OC)c1OC [GSK327238] | 8 | 99.1 | 92.5 | 70 | 91.3 | 7 | 99.6 | 3 | 0 | 0
28 | COc1cc(Nc2nccc(-c3c(-c4cccc(NC(=O)c5c(F)cccc5F)c4)nn4ccccc34)n2)cc(OC)c1OC [GSK323521] | 4 | 48 | 90.6 | 15 | 80 | 21 | 44 | 0 | 0 | 11
29 | Cn1cc(-c2ccc3c(c2)CCN3C(=O)Cc2cccc(Cl)c2)c2c(N)ncnc21 [GSK2606590] | 19 | 23 | 89 | 65 | 96.3 | 18 | 69 | 0 | 0 | 4
